# Results as given in PubChem BioAssay (NCATS).
# Inconclusive results are not listed. Activity calls are given as the source filed them. Calls come from the whole dose curve; as a rule, active = well fitted curve in the direction sought with a large enough effect; inconclusive = small, poorly fitted or top-dose-only effect, or another doubt; inactive = no such curve, though single readings can be large; an effect the other way counts as inactive or inconclusive.
# Key:
# [1] = tested on: Zika virus NS2B-NS3 protease (unlinked complex); assay: Confirmatory screen GU AMC qHTS for Zika virus inhibitors (AID 1347153); note: nearly all actives have a fitted effect of over 70% in size;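 for Potency: enzyme at 25 nM with substrate at 10 µM below its Km of 18.3 µM; potency is the fitted concentration of half-maximal effect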
# Summary of the method: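 Unlinked NS2B-NS3 complex (25 nM) in 10 mM Tris-HCl pH 8.0, 0.01% Tween 20 preincubated 15 min with compound, then 10 microM Bz-Nle-KRR-AMC (Km 18.3 µM). Fluorescence change over 15 min, normalized, Hill-fitted.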
# [2] = Confirmatory screen GU Rhodamine qHTS for Zika virus inhibitors qHTS (AID 1347157); note: nearly all actives have a fitted effect of over 70% in size; note: potency is the fitted concentration of half-maximal effect
# Summary of the method: (§1)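 Noncovalent NS2B hydrophilic domain/NS3 protease complex (25 nM final) in 10 mM Tris-HCl pH 8.0, 0.01% Tween 20, preincubated 15 min with compounds (up to 114 microM), then 1.5 microM Rhodamine110 substrate. Fluorescence change over 15 min fitted to 4-parameter Hill.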
# [3] = tested on: Zika virus NS2B-NS3 protease (unlinked complex); assay: Primary screen GU Rhodamine qHTS for Zika virus inhibitors: Unlinked NS2B-NS3 protease assay (AID 1347159); note: nearly all actives have a fitted effect of over 60% in size; note: potency is the fitted concentration of half-maximal effect
# Summary of the method: as §1
# [4] = tested on: Zika virus NS2B-NS3 protease (linked construct); assay: Primary screen NINDS Rhodamine qHTS for Zika virus inhibitors (AID 1347160); note: nearly all actives have a fitted effect of over 55% in size; note: potency is the fitted concentration of half-maximal effect
# Summary of the method: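 Purified NS2B-NS3 protease with the NS2B hydrophilic domain joined by a flexible linker (25 nM) in 10 mM Tris-HCl pH 8.0, 0.01% Tween 20, preincubated 15 min at RT with compound; Rhodamine110 peptide substrate 1.5 µM; fluorescence change over 15 min; 4-parameter Hill fit.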
# [5] = tested on: Zika virus NS2B-NS3 protease (linked); assay: 384 well plate NINDS AMC confirmatory qHTS for Zika virus inhibitors (AID 1347163); note: potency is the fitted concentration of half-maximal effect; nearly all actives have a fitted effect of over 50% in size
# Summary of the method: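 Linked protease 5/30/60 nM final; cpds up to 1 mM final, ~15 min preinc. Substrate Ac-VKTGKR-AMC 30 microM final. RT, dark, 25 min; FI ex 355/em 460; normalized to no-enzyme/no-inhibitor ctrls.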
# [6] = tested on: Zika virus NS2B-NS3 protease (linked construct); assay: 384 well plate NINDS Rhodamine confirmatory qHTS for Zika virus inhibitors (AID 1347164); note: nearly all actives have a fitted effect of over 65% in size; note: potency is the fitted concentration of half-maximal effect
# Summary of the method: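 Cleavage of Ac-LKRR-Rhodamine 110 (10 microM final) by linked protease (final 5, 30 or 60 nM) was followed as fluorescence at 485/538 nm after 25 min, room temperature, dark. Compounds preincubated ~15 min.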
# [7] = Vero cells viability qHTS for Zika virus inhibitors (AID 1347167)
# Summary of the method: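 Cells seeded at 2.5 x 10^5 cells/mL in DMEM with 4% FBS and attached overnight at 37 degrees C, then exposed to compound for 24 to 48 hours. Viability read as ATP content by CellTiter Glo luminescence.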
# Furin (Homo sapiens) = Furin (Homo sapiens) (UniProt P09958); assay: Furin counterscreen qHTS for Zika virus inhibitors (AID 1347149); note: nearly all actives have a fitted effect of over 70% in size; note: potency is the fitted concentration of half-maximal effect
# Summary of the method: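 Fluorogenic cleavage of BOC-RVRR-AMC (2 microM final, Km ~15 µM) was monitored (ex 340, em 450 nm) at 37C after 15 min RT preincubation of 5 nM furin with compounds in HEPES pH 7.0 buffer with CaCl2 and Triton X-100. Percent inhibition was fitted to a 4-parameter Hill curve.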
# [8] = ZIKV-mCherry secondary qHTS for Zika virus inhibitors (AID 1347158); note: potency is the fitted concentration of half-maximal effect
# Summary of the method: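 After overnight seeding at 37 °C, Vero cells receive compound and then ZIKV-mCherry (MOI 1). Following 48-72 h infection, cells are fixed, counterstained with Hoechst, and imaged; percent infected cells is derived from an mCherry intensity cut-off of 450 RFU.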
# Sequence of Furin (Homo sapiens) (P09958 whole entry, looked up): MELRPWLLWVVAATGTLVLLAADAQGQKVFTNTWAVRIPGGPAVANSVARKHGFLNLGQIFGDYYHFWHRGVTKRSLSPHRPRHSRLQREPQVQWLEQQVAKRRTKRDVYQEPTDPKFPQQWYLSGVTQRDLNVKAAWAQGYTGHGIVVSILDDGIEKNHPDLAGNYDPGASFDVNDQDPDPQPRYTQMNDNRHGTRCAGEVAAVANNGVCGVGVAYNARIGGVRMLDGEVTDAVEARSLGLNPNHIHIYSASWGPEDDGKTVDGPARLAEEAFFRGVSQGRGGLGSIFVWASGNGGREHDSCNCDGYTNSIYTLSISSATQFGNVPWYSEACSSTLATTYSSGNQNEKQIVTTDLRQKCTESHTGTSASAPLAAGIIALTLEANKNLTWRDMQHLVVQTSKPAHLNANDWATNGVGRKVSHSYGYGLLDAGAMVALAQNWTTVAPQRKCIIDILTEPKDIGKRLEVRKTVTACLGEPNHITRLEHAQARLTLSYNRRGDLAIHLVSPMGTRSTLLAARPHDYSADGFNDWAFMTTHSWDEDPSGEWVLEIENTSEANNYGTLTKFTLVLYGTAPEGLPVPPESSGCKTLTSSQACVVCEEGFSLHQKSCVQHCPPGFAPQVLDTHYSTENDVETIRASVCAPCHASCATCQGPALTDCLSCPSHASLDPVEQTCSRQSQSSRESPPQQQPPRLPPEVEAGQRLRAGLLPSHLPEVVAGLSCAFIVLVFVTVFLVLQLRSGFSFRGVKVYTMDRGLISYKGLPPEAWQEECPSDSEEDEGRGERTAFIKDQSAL
Structure (SMILES),Potency [1],Potency [2],Potency [3],Potency [4],Potency [5],Potency [6],outcome [7],Potency (Furin (Homo sapiens)),Potency [8]
CCCCCCOc1cc2c(cc1N(C)c1ncc(C(=O)O)cn1)C(C)(C)CCC2(C)C,35 µM (active),6.98 µM (active),3.98 µM (active),7.94 µM (active),8.91 µM (active),3.16 µM (active),inactive,–,–
Nc1ncnc2c([C@@H]3N[C@H](CO)[C@@H](O)[C@H]3O)c[nH]c12,–,–,inactive,inactive,–,inactive,inactive,inactive,–
COc1ccc(Cl)c(Nc2nc3ccccc3nc2NS(=O)(=O)c2cccc(NC(=O)C(C)(C)N)c2)c1,–,5.55 µM (active),–,5.01 µM (active),2.51 µM (active),3.98 µM (active),inactive,–,15.8 µM (active)
CCc1c(-c2ccccc2)c(-c2ccccc2)nn1-c1ccccc1-c1cccc(OCC(=O)O)c1,27.8 µM (active),3.12 µM (active),6.31 µM (active),3.55 µM (active),3.98 µM (active),2.51 µM (active),inactive,30.4 µM (active),–
C#CCN(Cc1cc2c(=O)[nH]c(C)nc2cc1Br)c1ccc(C(=O)NCc2cccnc2)cc1,–,44.1 µM (active),39.8 µM (active),inactive,–,–,–,–,–
O=S(=O)(c1ccccc1)c1cnc2c(N3CCNCC3)cccc2c1,–,inactive,–,–,–,–,–,–,–
N#CC(c1ccnc(OCc2ccc(CN3CCOCC3)cc2)n1)c1nc2ccccc2s1 (stereo not drawn),inactive,31.2 µM (active),3.98 µM (active),7.94 µM (active),–,5.01 µM (active),inactive,inactive,–
CC(=O)c1ccc(O[C@@H]2O[C@H](CO)[C@@H](O)[C@H](O)[C@H]2O)cc1,–,–,inactive,–,–,–,–,–,–
